About 1,300 (0.68%) of roughly 190,000 compounds were called active. This is one part of a sample in which actives are shown more often than they occur. A number with no mark means an inactive call. Cut-off read from the data, not from the text of the source: active = inhibition above about 50%; inactive = the rest.
biological target: Mannose-6-phosphate isomerase (Homo sapiens) (UniProt P34949); test: human PMI inhibitors, high substrate, primary screen, biochemical, fluorescence intensity, high mannose 6-phosphate (AID 1220); settings: recombinant PMI enzyme, coupled fluorescence intensity; at 20 µM; stronger effect = higher value
Sequence (P34949 whole entry, looked up): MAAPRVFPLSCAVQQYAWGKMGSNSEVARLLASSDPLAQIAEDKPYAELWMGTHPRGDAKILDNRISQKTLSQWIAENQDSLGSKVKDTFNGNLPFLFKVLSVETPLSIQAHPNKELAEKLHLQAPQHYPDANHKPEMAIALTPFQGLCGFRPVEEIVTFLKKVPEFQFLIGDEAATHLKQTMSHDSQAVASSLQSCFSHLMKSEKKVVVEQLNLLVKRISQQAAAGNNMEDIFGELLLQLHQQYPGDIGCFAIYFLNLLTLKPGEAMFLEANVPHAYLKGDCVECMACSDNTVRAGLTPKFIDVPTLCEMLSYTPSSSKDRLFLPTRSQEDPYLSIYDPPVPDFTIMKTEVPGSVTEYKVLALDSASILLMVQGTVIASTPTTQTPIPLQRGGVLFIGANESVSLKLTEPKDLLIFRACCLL

Compound	inhibition
CCOC(=O)c1cc2c(ccn2C)n1Cc1ccc(C#N)cc1	35.1%
CCCCCCn1c(=O)[nH]c2nc3cc(N)c(C)cc3nc2c1=O	49.7%
COc1cc(N)cc(NC(=O)c2ccncc2)c1	50.4% (active)
N#C/C(=N\Nc1cc(Cl)cc(Cl)c1)c1nnc2n1CCCCC2	14.3%
COc1ccc(O)c(CNc2ccccc2F)c1	17.2%
CCOC(=O)/C(=N\O)C1=NC(C)(C)Cc2ccccc21	-11.3%
CN(CCO)c1cc(N2CCCCC2)c2nonc2c1[N+](=O)[O-]	42.4%
CC(=O)Nc1ccc(OCC(O)CN2CCN(c3cc(Cl)ccc3C)CC2)cc1 (centres undefined)	-2%
O=[N+]([O-])c1ccc(N2CCCCC2)cc1N1CCOCC1	4.6%
CC(C)(C)NC(=O)NC(=O)CN1CCN(c2ccccc2)CC1	-4.3%
Cc1c(CNC(=O)c2cnn3c2NC(c2ccc(Br)cc2)CC3C(F)(F)F)cnn1C (centres undefined)	11.4%
Cc1ccc(/C(N)=N/OC(=O)c2cccc(F)c2)cc1	3.9%
CC[n+]1ccc(C)c2cc(P(=O)(c3ccccc3)c3ccccc3)ccc21	18.4%
Cc1ccc(CC2CC(=O)N(c3ccncc3)C2=O)cc1 (centres undefined)	1.2%
O=C(Nc1ccc(Cl)cn1)c1ccc(-c2cc(Cl)ccc2Cl)o1	-2.7%
COc1ccc(-c2csc(Cc3nnc(N4CCOCC4)n3-c3ccccc3)n2)cc1OC	-41%
Cc1cccc(C=Nc2ccc3c(c2)oc2ccccc23)c1O	30.1%
C/C(=N\NC(=O)CN(c1ccccc1Br)S(C)(=O)=O)c1cccs1	-17.2%
CC1CCN(c2c(NCC3CCC(C(=O)NCCc4ccccc4)CC3)c(=O)c2=O)CC1 (centres undefined)	1.2%
CCCCN(CC)C(=O)Cc1ccc(Br)cc1	6.7%
NNC(=O)COc1ncn(-c2ccccc2)n1	4.5%
Nn1cnnc1N/N=C/c1ccc(Cl)c([N+](=O)[O-])c1	60.2% (active)
Cc1c(Cc2ccccc2)c(=O)oc2cc(O)cc(O)c12	58.5% (active)
CCOC(=O)C1=C(CSc2nc(-c3ccccc3)ccc2C#N)OC(N)=C(C#N)C1c1ccc(OC)cc1 (centres undefined)	29.4%
CC1CCCN(S(=O)(=O)c2ccc(S(=O)(=O)N3CCC4(CC3)OCCO4)cc2)C1 (centres undefined)	2.2%

Compound	inhibition
CCCCC(CC)Cn1c2nc3ccccc3nc2c2c(=N)oc(C)nc21 (centres undefined)	-4.2%
Cc1ccc(S(=O)(=O)N2CCN(S(=O)(=O)N3CCCCC3)CC2)cc1	10.1%
O=C(Nc1cccc2c1CCCC2)c1ccncc1	-4%
Cc1ccc(C)n1-c1cc(S(=O)(=O)N2CCOCC2)ccc1N1CCCC1	17%
O=C(c1ccccc1F)c1cc2c(cc1[N+](=O)[O-])OCCO2	51.7% (active)
CSc1nc2ccccc2n1CC(=O)Nc1cc(C(F)(F)F)ccc1N1CCOCC1	-1.6%
Cc1ccccc1N=Cc1cc2c(cc1O)OC(N)=C(C#N)C2c1ccccc1 (centres undefined)	55% (active)
CC(C(=O)OCC(=O)Nc1ccc(S(=O)(=O)N2CCCCC2)cc1)N1C(=O)c2ccccc2C1=O (centres undefined)	7.2%
O=C(Cc1ccc(F)cc1)N/N=C/c1ccccn1	16.5%
COc1cc(/C=C(\C#N)c2nc3ccc(C)cc3[nH]2)c([N+](=O)[O-])cc1OC	47.8%
COc1cccc2c(=O)cc(C)n(CC(=O)Nc3ccccc3C)c12	-2.8%
CC(NS(=O)(=O)c1ccc(Br)cc1)C(c1cccs1)N1CCOCC1 (centres undefined)	10.2%
O=C(CNc1ccccc1)N/N=C/c1ccc([N+](=O)[O-])o1	8%
Nc1ccc2nn(-c3cccc4ccccc34)nc2c1	62.8% (active)
COc1nccc(Nc2ccccc2)c1C#N	-7.6%
COC(=O)c1ccccc1N/C=C1\CCc2c(c(C)nn2-c2ccccn2)C1=O	73.6% (active)
C=CCc1cccc(/C=N/NC(=O)CNc2cccc3ccccc23)c1O	55.2% (active)
CN1C(=O)/C(=C\C=C2/CCCN2C)N(C)C1=S	30.5%
Cc1ccc(-c2ccc(/C=N/N3C(=O)C4C5C=CC(C6CC56)C4C3=O)o2)c([N+](=O)[O-])c1 (centres undefined)	50.8% (active)
Cc1oc(C(C)(C)C)c(CN2CCOCC2)c1C(=O)O	-2.9%
O=C(O)c1ccc(N2Cc3ccccc3C2)cc1O	-70.5%
CNC(=O)c1[nH]cnc1C(=O)N[C@@H](Cc1ccccc1)C(=O)OC(C)(C)C	2.7%
O=C(Nc1ccc2[nH]c(=O)[nH]c2c1)Nc1ccc(F)cc1F	55.8% (active)
CCCCCCCCCS(=O)(=O)Nc1cc(C)ccn1	7.7%
CCn1cc([N+](=O)[O-])c(C(=O)NCc2ccc(Cl)cc2)n1	-5%

Compound	inhibition
CC(C(=O)Nc1cccc([N+](=O)[O-])c1)N1CCN(C/C=C/c2ccccc2)CC1 (centres undefined)	12%
CC(=O)c1cccc(N/C=C\C(=O)c2ccc(C)cc2)c1	1.9%
Oc1c(Cl)cc(Cl)cc1C=Nc1ccccc1N1CCCC1	33.7%
O=C(NCCn1ccc2ccccc21)C1CCCCC1	1.5%
CCOc1ccc(NC(=S)Nc2cc(OC)c(Cl)cc2OC)cc1	24.8%
CCC(=O)N(C1=C(NC(C)C)C(=O)c2ccccc2C1=O)C(C)C	58.2% (active)
Cc1ccc(-n2nc(C(=O)O)c3ccccc3c2=O)cc1C	-1.7%
Cc1cc(C)n(C(=O)CSc2nnc(SCC(=O)n3nc(C)cc3C)s2)n1	-11.7%
O=C(OC1CCN(c2ncc(C(F)(F)F)cc2Cl)CC1)c1ccccc1	11.4%
CCOc1cc(N2CCOCC2)c(OCC)cc1NC(=O)c1ccc(S(C)(=O)=O)cc1	54.7% (active)
O=S(=O)(Nc1nc2ccccc2nc1Cl)c1ccc2ccccc2c1	60.1% (active)
CCn1cc(C(=O)N2CCc3ccccc32)c(=O)c2cc(S(=O)(=O)N3CCCCCC3)ccc21	5.7%
CC(C)c1ccc(C(=O)CSc2n[nH]c(-c3ccncc3)n2)cc1	4.3%
CN1CCN(C(c2ccccn2)c2cc(Cl)c3cccnc3c2O)CC1 (centres undefined)	43.8%
Cc1ccc(S(=O)(=O)N2CCOCC2)cc1C(=O)Nc1ccccn1	4.2%
O=[N+]([O-])c1cc(-c2n[nH]c(-c3ccccc3)n2)cc([N+](=O)[O-])c1	-4.6%
Cc1ccc2[nH]c(=O)c(C(c3nnnn3C3CCCC3)N3CCCc4ccccc43)cc2c1 (centres undefined)	61.4% (active)
Cc1ccc(S(=O)(=O)NCC(=O)NCC(=O)OCC(=O)N2CC(=O)Nc3ccccc32)cc1C	13.9%
CCOC(=O)c1c(N/N=C/c2ccncc2)n[nH]c1C	-0.3%
O=C(/C=C/c1ccc2c(c1)OCO2)NCCSCc1ccc(Cl)cc1Cl	12.8%
CCCCC(=Nc1ccc(N)cc1)C1=C(O)C(C(=O)OC)C(C)(C)CC1=O (centres undefined)	15.5%
Cc1c(/C=N/Nc2ccc(F)cc2)c(O)n(C)c(=O)c1C#N	-7%
O=c1c2ccccc2sn1-c1cc(S(=O)(=O)N2CCOCC2)ccc1N1CCOCC1	96.3% (active)
O=C(O)Cc1c(O)ccc2ccccc12	9.9%
COC(=O)c1ccccc1NC1=C/C(=N\S(=O)(=O)c2cccs2)c2ccccc2C1=O	-25.4%

Compound	inhibition
O=C(COc1cccc2cccnc12)Nc1ccccc1	5.4%
S=C(Nc1ccc(Cl)c(Cl)c1)N1CCOCC1	10.9%
CCOc1ccc(N(CC(=O)N2CCCC2)S(=O)(=O)c2c(C)noc2C)cc1	0.9%
CCOC(=O)c1sc(NC(C)=O)c(C(=O)OCC)c1C	7.7%
CC(C)CN(Cc1c(O)ccc2c3c(c(=O)oc12)CCC3)CC(C)C	10%
O=C(Nc1ccc([N+](=O)[O-])cc1)Nc1ccc(N2CCOCC2)c2nonc12	57.9% (active)
O=C(CCc1nnc(CCCc2ccccc2)o1)NCCc1ccccc1	-1.7%
O=C(c1ccco1)N1CCN(C(c2ccc(F)cc2)c2nnnn2Cc2cccs2)CC1 (centres undefined)	-6%
Cc1csc2cc(-c3cccc([N+](=O)[O-])c3)c(-c3cccc([N+](=O)[O-])c3)c[n+]12	4.9%
Cc1cc(=O)oc2c(CN(CC(C)C)CC(C)C)c(O)ccc12	-3.3%
COc1ccc(/C(=C\Nc2ccc(C)c(C)c2)C(C)=O)cc1OC	56.5% (active)
O=C(CCS(=O)(=O)Cc1ccc(Cl)cc1)NCCCN1CCOCC1	4.1%
CC(C)CC(=O)OCc1cn(-c2ccccc2)nn1	-8.7%
c1ccc(COc2cccc(CNCc3ccccn3)c2)cc1	-10.4%
CC(C)C1=CC(=NS(=O)(=O)c2cccc([N+](=O)[O-])c2)C=C(C(C)C)C1=O	59.4% (active)
CCOc1ccc(C(=O)N[C@H](C(=O)Nc2ccc(OC)c(S(=O)(=O)N3CCOCC3)c2)C(C)C)cc1	10.3%
CC1(C)CC(NCCN2CCN(C3=CC(=C(C#N)C#N)CC(C)(C)C3)CC2)=CC(=C(C#N)C#N)C1	12.4%
CCOC(=O)c1c(C)oc2c1c(C(c1ccncc1)N1CCOCC1)c(O)c1ccccc12 (centres undefined)	10.8%
COC(=O)c1sccc1NC(=O)CSc1nnnn1-c1ccccc1F	10.3%
CC(C)(C)C(=O)Nc1nnc(CC(=O)NCc2ccccc2)s1	13.1%
Cc1cc(C)c(S(=O)(=O)Nc2cccc(S(=O)(=O)NC3=NCCC3)c2)c(C)c1	-4.4%
CCCCn1c(NC(C)=O)c(C#N)c2nc3ccccc3nc21	57% (active)
CCOC(=O)N1CCN(C(=O)C2CCN(CC3CCCCC3)CC2)CC1	-10.5%
CCCC(O)(c1ccc(Cl)cc1)C(CN1CCOCC1)c1ccccc1 (centres undefined)	5.2%

From PubChem BioAssay AID1220 (Sanford-Burnham Center for Chemical Genomics, 2008)
